# About 860 (78%) of roughly 1,100 compounds were called active. Inconclusive results (about 19%) are left out. Calls follow the shape of the dose curve; as a rule, active = well fitted activation curve with a large enough effect; inconclusive = small, poorly fitted or top-dose-only effect; inactive = flat fitted curve, though single readings scatter. So high a share suggests a set chosen from earlier hits. The list shows a part of the results.
# Experiment: qHTS of Nrf2 Activators: Hit Validation in Primary Assay; also: nearly all actives have a fitted effect of over 70% in size; as to activation: 0% is about no effect
# Conditions: Nrf2/ARE reporter cell assay; Potency: activation; series mostly up to 46.1 µM; activation: at the top concentration
# How it was run: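 Luminescence from Steady-Glo lysis reagent, read after 30 min, reported ARE-luciferase activity in AREc32_fluc stable cells. Compounds were tested at several concentrations, incubated 24 h at 37 °C with 5% CO2 following overnight seeding.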
# Potency is read from the fitted curve at half-maximal effect.
SMILES,Potency,activation
O=c1oc2ccccc2nc1/C=C(\O)c1ccc(Br)cc1,20.6 µM (active),
O=[N+]([O-])c1ccc(Cl)cc1C=NNc1ccccn1,3.26 µM (active),
O=C(Nc1nc2ccccc2[nH]1)c1ccc(Cl)c([N+](=O)[O-])c1,20.6 µM (active),
Fc1ccc2nc(Nc3nc4c(F)cc(F)cc4s3)sc2c1,2.31 µM (active),
Cc1c(NC(=O)Nc2cccs2)cccc1[N+](=O)[O-],11.6 µM (active),
COC(=O)c1ccc2nc(-c3ccco3)c(Cc3ccccc3)n2c1,18.4 µM (active),
COc1ccccc1C=Cc1ccnc2ccccc12,2.06 µM (active),
c1coc(CSc2ncnc3c2oc2ccccc23)c1,2.91 µM (active),
COc1ccccc1NC(=O)/C(C#N)=C/c1cccn1C,20.6 µM (active),
CC1(O)c2ccccc2C(=O)N1CCc1ccccc1F (stereo unspecified),5.8 µM (active),
Cc1sc2ncnc(Sc3nnnn3-c3ccccc3)c2c1C,,15.9% (inactive)
O=C1N/C(=N\N=C\c2ccco2)SC1Cc1ccc(F)cc1 (stereo unspecified),0.731 µM (active),
O=C(CC(=O)c1ccccn1)c1ccccc1,3.66 µM (active),
NC(=O)c1nc(Nc2ccccc2)sc1NC(=O)c1ccccc1Br,2.31 µM (active),
O=C(Nc1nnc(-c2ccccc2F)s1)Nc1ccccc1F,1.84 µM (active),
CCn1nc(C)c(Br)c1-c1nc(-c2cccc(C)c2)no1,8.2 µM (active),
COc1cc(Cl)cc(/C=C/c2ccc3cccc(O)c3n2)c1OC,2.31 µM (active),
COC(=O)c1ccc2nc(-c3ccco3)c(Cc3cccc(Cl)c3)n2c1,23.1 µM (active),
O=C(Nc1ccccc1C(=O)N/N=C/c1ccco1)c1ccc(F)cc1,2.31 µM (active),
CSc1c(C#N)c(N)nc2sc(C(=O)c3ccccc3)c(N)c12,4.61 µM (active),
Cc1ccc(-c2cc(-c3cccc(F)c3)n[nH]2)c(O)c1,2.59 µM (active),
O=C(CCS(=O)(=O)c1ccccc1)Nc1nc2ccc(F)cc2s1,18.4 µM (active),
Cc1ccc(-c2nc3cccnc3s2)cc1NC(=O)c1ccco1,8.2 µM (active),
CSc1nc(N)nc(SCC(=O)c2ccccc2)c1C#N,7.31 µM (active),
CCC/C(=N\NC(=O)c1ccco1)c1ccc(Cl)s1,5.17 µM (active),
CN(C)CCN(C(=O)/C=C/c1cccs1)c1nc2ccc(F)cc2s1,2.06 µM (active),

SMILES,Potency,activation
CSc1nsc(SC)c1C(=O)Nc1ccc(C)cc1,16.4 µM (active),
Cn1c(=O)n(CCc2ccccc2)c(=O)c2c1nc1n2CCN1Cc1ccco1,2.31 µM (active),
O=C(O)CCCCCN1C(=O)/C(=C\c2ccncc2)SC1=S,2.91 µM (active),
CCc1nc(Nc2cccc(F)c2)c2oc3ccccc3c2n1,2.91 µM (active),
O=[N+]([O-])c1cccc2ccc(/C=C/c3ccc(F)cc3)nc12,1.84 µM (active),
COc1ccc(OC)c(NC(=O)C(C#N)=Cc2ccco2)c1,6.51 µM (active),
Fc1ccccc1-c1nc(-c2ccc(Cl)cc2)no1,3.26 µM (active),
CC1=NC(=O)C(N=Nc2cccc(O)c2)N1c1ccccc1 (stereo unspecified),7.31 µM (active),
O=C(CN1CCCCC1)Nc1nnc(-c2ccccc2)s1,5.8 µM (active),
O=C(CSc1nnc(-c2ccco2)c(-c2ccco2)n1)c1ccccc1,5.17 µM (active),
O=C(Oc1ccccc1/C=C\C(=O)c1cc2ccccc2o1)c1ccccc1,4.61 µM (active),
CCN1C(=O)/C(=C\c2ccco2)C(C(=O)OC)=C1C,3.26 µM (active),
COc1ccc(N2CCCC2)c(NC(=O)c2ccc([N+](=O)[O-])o2)c1,6.51 µM (active),
O=C(Nc1ccc(Br)c(Cl)c1)c1ccco1,2.06 µM (active),
COc1ccccc1Cc1c(-c2ccco2)nc2c3ccccc3ccn12,7.31 µM (active),
O=C(Nc1ncc2c(n1)-c1ccccc1CC2)c1ccccc1,5.17 µM (active),
CC(=O)Nc1ccc(O)c(-c2nc3ccccc3s2)c1,2.06 µM (active),
CCn1c(/C=C/c2ccccc2)nc2ccccc2c1=O,4.11 µM (active),
COc1ccc(COc2ccsc2C(=O)Nc2ccc(Cl)cc2)cc1,4.61 µM (active),
Cc1ccc([N+](=O)[O-])cc1NC(=O)c1ccccc1,7.31 µM (active),
O=c1cc(-c2cccc(Br)c2)oc2cccc(O)c12,5.8 µM (active),
Nc1ccc(S(=O)(=O)Nc2nccc(/C=C/c3cccc(Br)c3)n2)cc1,3.26 µM (active),
Cn1c(SCC(=O)N/N=C/C=C\c2ccco2)nc2ccccc21,2.59 µM (active),
O=C(Cn1cnc2scc(-c3cccc([N+](=O)[O-])c3)c2c1=O)NCc1ccco1,7.31 µM (active),
CC(=O)c1cc2c(cc1NC(=O)c1ccco1)OCCO2,3.66 µM (active),
CSc1nc(Oc2ccc3ccccc3c2)c2sccc2n1,5.8 µM (active),

SMILES,Potency,activation
COc1cccc(NC(=O)c2nc(SC)ncc2Cl)c1,2.91 µM (active),
COc1cc(OC)cc(-c2nc3ccccc3s2)c1,13 µM (active),
O=C1C(=Cc2ccccc2[N+](=O)[O-])Cc2ccccc21,4.61 µM (active),
CCOc1ccsc1C(=O)NNC(=O)c1ccco1,5.8 µM (active),
N/C(=N\OC(=O)c1ccco1)c1cccc(Br)c1,20.6 µM (active),
CN(Cc1ccccc1)C(=O)c1ccc([N+](=O)[O-])o1,16.4 µM (active),
COc1cc(OC)c(OC)cc1/C=C1/Cc2ccccc2C1=O,8.2 µM (active),
COC(=O)c1ccc(Cl)cc1NC(=O)/C=C/c1ccc(C)o1,2.06 µM (active),
O=C(Nc1ccccn1)Nc1ccccc1Cl,9.2 µM (active),
C/C(=N\Nc1ccc2nncn2n1)c1ccc(Cl)s1,3.66 µM (active),
CCN=c1scc(C)n1/N=C/c1ccsc1,7.31 µM (active),
CC(=NNc1ccc2ccccc2n1)c1ccccc1O,3.66 µM (active),
C(=Cc1cnnc2ccccc12)c1ccccc1,2.91 µM (active),
O=C(Nc1ccc2ccccc2c1)c1ccc(Br)o1,2.91 µM (active),
Cc1nc(/N=C(\N)NC(=O)c2ccccc2)nc2ccccc12,2.31 µM (active),
O=C(Nc1nc2ccccc2[nH]1)c1cccc([N+](=O)[O-])c1,2.06 µM (active),
Cc1nc2nc(-c3ccccc3)nn2c(C)c1Cl,4.11 µM (active),
Cc1nn2c(-c3ccccc3)nnc2c2ccccc12,4.11 µM (active),
C1=C(c2ccc(-c3ccccc3)cc2)Nc2ncnn2C1c1ccco1 (stereo unspecified),6.51 µM (active),
CCn1c(/C=C/c2ccccc2[N+](=O)[O-])nc2ccccc2c1=O,3.66 µM (active),
O=C(Nc1nnc(-c2cccs2)s1)c1cccc(F)c1,2.31 µM (active),
COc1cc2c(cc1NC(=O)c1cccc(F)c1)CCCC2,2.59 µM (active),
O=c1cc(-c2ccco2)nc(SCc2cccc(Cl)c2)[nH]1,1.16 µM (active),
c1ccc(N2CC3COc4ccccc4C3=N2)cc1 (stereo unspecified),2.59 µM (active),
Nc1c(Cl)cc(N=Nc2ccccc2)cc1Cl,2.59 µM (active),
Cc1c(=O)n(OCc2ccccc2)c2ccccc2[n+]1[O-],3.26 µM (active),

SMILES,Potency,activation
Cc1cccn2c(=O)c(C=NCCO)c(NCc3ccco3)nc12,2.59 µM (active),
CCOc1ccccc1NC(=O)C1COc2ccccc2O1 (stereo unspecified),4.61 µM (active),
O=C(Nc1ccc2nsnc2c1)c1cccs1,6.51 µM (active),
CCc1nnc(NC(=O)/C=C/c2ccco2)s1,6.51 µM (active),
O=[N+]([O-])c1cc(Cl)cc2c1nc(NCCO)c1ccccc12,10.3 µM (active),
Cc1ccc(-c2cc(C(F)(F)F)c(C#N)c(SCCC#N)n2)o1,2.59 µM (active),
CCOc1cc2ccccc2cc1C(=O)Nc1ccccn1,3.66 µM (active),
O=C(Nc1cccc(/C=C/c2ccccn2)c1)c1ccc(-n2cncn2)cc1,,10.1% (inactive)
O=C(Nc1cc(-c2nc3ncccc3o2)ccc1Cl)c1cccs1,4.11 µM (active),
Cc1ccccc1CS(=O)(=O)c1cnc2ccccc2n1,16.4 µM (active),
Cc1ccc(NC(=O)CC2S/C(=N/N=C/c3ccco3)NC2=O)cc1Cl (stereo unspecified),1.03 µM (active),
O=C(/C=C/c1ccc(-c2ccccc2[N+](=O)[O-])o1)c1ccccc1,3.66 µM (active),
Cn1c(NC(=O)/C=C/c2ccccc2)cc(=O)n(C)c1=O,20.6 µM (active),
CC1(C)CC[C@]2(C(=O)n3ccnc3)CC[C@]3(C)[C@H](C(=O)C=C4[C@@]5(C)C=C(C#N)C(=O)C(C)(C)[C@@H]5CC[C@]43C)[C@@H]2C1,0.092 µM (active),
Cc1ccccc1/C=C1\C(=O)Nc2ccc(F)cc21,5.17 µM (active),
COc1ccc(Cl)cc1NC(=O)c1cc(-c2ccccc2O)n[nH]1,2.91 µM (active),
Clc1ccc(-c2nnc(-c3cccc4ccccc34)o2)cc1,1.84 µM (active),
Cc1ccc(N=C/C(C(=O)C(F)(F)F)=C(\O)c2ccco2)cc1Cl,7.31 µM (active),
O=C(Nc1nc2c(Cl)cccc2s1)c1ccc([N+](=O)[O-])o1,3.66 µM (active),
CC(C)OC(=O)c1cn(-c2ccccc2)nc1-c1ccco1,6.51 µM (active),
O=C(Nc1ccc2c(c1)C(=O)NC2=O)c1cccc(C(F)(F)F)c1,2.06 µM (active),
COc1cc(/C=N/Nc2ccccn2)cc(OC)c1O,5.8 µM (active),
Cc1ccc2nsnc2c1NC(=S)NC(=O)c1ccco1,4.61 µM (active),
